High-throughput results from PubChem.
zVAD death inh – blocks zVAD induced death of L929 cells; L929 zVAD necroptosis rescue, ATP luminescence, 24 h; with zVAD 60 µM; 220,000 tested, 0.38% active; viability rescue, % at 10 µM; AID 1377;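 active = activation, scaled between plate controls, above about 75%, limit read from the data; inactive = activation under that limit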
HSV augment – HSV replication enhancement. HSV replication augmentation in cells, fold increase. maximum fold increase. 220,000 tested, 0.005% active; in the data active = maximum fold increase above about 1.5; tested in PC3 cells
S1P4 antag – human S1P4 receptor antagonism | inhibition, % at 4.98 µM | 220,000 tested, 0.26% active | S1P4-expressing cells, antagonist mode, reporter read-out; in the data active = inhibition above about 29%
S1P4 ag – human S1P4 receptor agonism | S1P4-expressing cell line, agonist reporter assay | activation, % at 4.98 µM | 220,000 tested, 0.35% active | AID 1509; in the data active = activation above about 11%
Hsp70 activator – Hsp70 transcriptional activation, primary screen; HeLa Hsp70 promoter luciferase reporter, luminescence; scaled: vehicle 0, proteasome-inhibitor control 100%; activation, % at 10 µM; 200,000 tested, 0.04% active; AID 1203;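 active = activation above the mean across all tested compounds plus 3 SD, cutoff set per campaign, cut at about 5.5% in these data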
TNF necrop inh – inhibitors of TNF-alpha induced necroptosis in Jurkat FADD-/- cells | Jurkat FADD-/- TNF necroptosis rescue, ATP luminescence, 24 h; 0 = TNF only, 100 = no-TNF cells | activation (protection from cell death), % at 10 µM | 220,000 tested, 0.068% active | AID 463075;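 active = activation, meaning protection from cell death, of at least 50% relative to plate controls; inactive = activation below 50%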;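 also: necroptosis triggered by 40 ng/mL TNF-alpha added together with compound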
S1P4 agonist cf – human S1P4 agonism, confirmation; S1P4 agonist cell-based reporter assay; activation, % at 4.98 µM; 740 tested, 7% active; shares compounds with S1P4 ag; AID 1523; in the data active = activation above about 12%
S1P1 ag – counter-screen for S1P4 agonists: agonists of human S1P1 | S1P1 agonist cell-based assay, activation | AID 1563 | activation, % at 4.98 µM | 740 tested, 4% active | shares compounds with S1P4 ag; in the data active = activation above about 21%
Target sequence (P21453 whole entry, looked up): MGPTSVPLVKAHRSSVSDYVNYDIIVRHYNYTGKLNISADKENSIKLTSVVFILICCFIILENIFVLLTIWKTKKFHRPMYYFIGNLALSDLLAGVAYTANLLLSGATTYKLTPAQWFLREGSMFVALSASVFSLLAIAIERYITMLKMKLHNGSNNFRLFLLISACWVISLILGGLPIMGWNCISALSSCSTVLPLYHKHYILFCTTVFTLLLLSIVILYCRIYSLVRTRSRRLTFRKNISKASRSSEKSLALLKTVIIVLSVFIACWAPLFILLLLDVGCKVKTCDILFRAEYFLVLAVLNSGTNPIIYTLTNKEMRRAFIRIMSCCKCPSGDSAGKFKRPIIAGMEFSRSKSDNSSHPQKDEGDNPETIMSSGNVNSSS
Numbers stand for hits; - = inactive; ? = inconclusive; . = not tested or not shown. Shown are actives, neighbours in structure and some others; about 1% of the full set was active somewhere.

SMILES	zVAD death inh	HSV augment	S1P4 antag	S1P4 ag	Hsp70 activator	TNF necrop inh	S1P4 agonist cf	S1P1 ag
COCCCNC(=O)c1ccc2c(=O)n(Cc3ccc(OC)cc3)c(=O)[nH]c2c1	-	-	-	-	-	-	.	.
Cc1ccc(OCc2nc(-c3ccccc3)no2)c(C)c1	-	-	-	-	-	-	.	.
O=C(/C=C/c1ccc(F)cc1)N1CCN(c2ccccn2)CC1	-	-	-	16	-	-	-	-
CCN(CC)P(=O)(Nc1ccccc1Br)c1ccc(N(C)C)cc1NC(=O)c1ccco1 (stereo not drawn)	-	-	-	-	-	-	.	.
CCOC(=O)CS(=O)(=O)c1ccc(C(F)(F)F)cn1	-	-	-	-	-	-	.	.
CCOC(=O)c1cccc(-n2c(C)cc(C=O)c2C)c1	-	-	-	-	-	-	.	.
O=S(=O)(c1ccccc1)c1ccc(C(F)(F)F)cn1	-	-	-	35	-	-	-	-
Cc1ccc(OCCn2cc(/C=N/NC(=O)c3ccncc3)c3ccccc32)cc1	-	-	-	-	-	-	.	.
CC1CCCC(C)N1C(=O)COc1ccc(F)cc1 (stereo not drawn)	-	-	-	-	-	-	.	.
COCCCNC(=O)c1ccc(Cn2c(=O)c3ccccc3n(Cc3ccccc3C#N)c2=O)cc1	-	-	-	58	-	-	-	-
COc1ccc(S(=O)(=O)N2c3ccccc3OCC2C)cc1 (stereo not drawn)	-	-	-	15	-	-	-	-
O=C(NCc1ccccc1)N[C@@H](Cc1c[nH]c2ccccc12)C(=O)O	-	-	-	14	-	-	-	-
O=C(CN1CCSCC1)N/N=C/c1cccc(Cl)c1	-	-	-	-	-	-	.	.
CC(/C=N/N1CCN(c2ccccn2)CC1)=C\c1ccccc1	-	-	-	11	-	-	-	-
Cc1c(N/C(=N/S(=O)(=O)c2ccc(F)cc2)c2ccccc2)c(=O)n(-c2ccccc2)n1C	-	-	-	14	-	-	-	-
CCOC(=O)c1c(NC(C)=O)sc2c(O)cccc12	-	-	-	-	-	-	.	.
Cc1c(NC(=O)c2cc(-n3cnnc3)ccc2Cl)cccc1-c1nc2ccccc2s1	-	-	-	-	-	-	.	.
c1ccc2c(c1)N1CCCN=C1N2CCN1CCCCC1	-	-	-	18	-	-	-	-
O=C(CCC(=O)Nc1ccccc1Cl)NNC(=O)c1ccco1	-	-	-	-	-	-	.	.
Cc1cc(C(=O)CN2C(=O)NC(C)(CC(C)C)C2=O)c(C)n1-c1ccc2c(c1)OCO2 (stereo not drawn)	-	-	-	13	-	-	-	-
Cc1ccc(OCCn2cc(/C=C3\C(=O)NN(c4ccccc4)C3=O)c3ccccc32)cc1	.	-	-	14	-	-	-	-
CCOC(=O)c1c(-n2c(C)cc(C=O)c2C)sc2c1CCCC2	-	-	-	16	-	-	21	-
Cc1cc(C)c2c(=O)[nH]c(SCC(=O)NCCc3ccccc3)nc2n1	-	-	-	12	-	-	-	-
CC(NC(=O)C(c1ccccc1)c1ccccc1)C(=O)N1CCCCC1 (stereo not drawn)	-	?	-	-	-	-	.	.
Nc1nc(CN2CCN(C(=O)c3ccco3)CC2)nc(Nc2cccc(Cl)c2)n1	-	-	-	-	-	-	.	.
SMILES	zVAD death inh	HSV augment	S1P4 antag	S1P4 ag	Hsp70 activator	TNF necrop inh	S1P4 agonist cf	S1P1 ag
COc1ccccc1Nc1ccc(N)cc1	-	-	-	13	-	-	-	-
CCOC(=O)c1c(NC(C)=O)sc2c(O)c(Br)cc(Br)c12	-	-	-	62	-	-	-	-
Cc1ccc(N2C(=O)c3ccc(C(=O)N4CCN(Cc5ccccc5)CC4)cc3C2=O)cc1	-	-	-	-	.	-	.	.
Cc1cc2cc3c(cc2nc1SCC(=O)O)CCC3	-	-	-	43	-	-	-	-
Cc1ccc(NC(=O)c2ccccc2)cc1	-	-	-	-	-	-	.	.
COCCCN(CC(=O)O)S(=O)(=O)c1cccc(Cl)c1	-	-	-	-	-	-	.	.
O=C(CCN1C(=O)c2ccccc2C1=O)NC1=NCCS1	-	-	-	25	-	-	-	-
Cc1cc(C)nc(SCc2nnc(SCC(=O)O)n2-c2ccccc2)n1	-	-	-	14	-	-	-	-
CCCCOc1cccc(NC(=O)CSc2nncn2C)c1	-	-	-	-	-	-	.	.
CCOC(=O)N1CCC(N2Cc3cccc(C(=O)Nc4ccc(F)cc4)c3C2=O)CC1	-	-	-	-	-	-	.	.
Nc1nc(SCC(=O)NC2CCCC2)[nH]c(=O)c1-c1ccccc1	-	-	-	-	-	-	.	.
CCN(CC)c1ccc(/C=N\N2CCN(Cc3ccc(C)cc3)CC2)cc1	-	-	-	-	-	-	.	.
CNCc1c(C)nn(-c2ccccc2)c1C	-	-	-	34	-	-	-	-
CN(C(=O)Cn1cccc1C1=NC(c2ccccc2)CO1)c1ccccc1 (stereo not drawn)	-	-	-	-	-	-	.	.
COCCCNC(=O)c1ccc(Cn2c(=O)c3ccccc3n(Cc3ccccc3C)c2=O)cc1	-	-	-	-	-	-	.	.
Cc1ccccc1CN(c1ccc(C(=O)N/N=C/c2ccc(OCC(N)=O)cc2)cc1)S(C)(=O)=O	-	-	-	-	-	-	.	.
CCC(=O)N/C(N)=N/c1nc(C)c2cc(C)c(C)cc2n1	-	-	-	12	.	-	-	-
Cc1ccc(OCCOc2ccc(Cl)cc2Cl)c([N+](=O)[O-])n1	-	-	-	102	-	-	80	-
COCCCNC(=O)c1ccc(Cn2c(=O)[nH]c3ccccc3c2=O)cc1	.	.	-	12	-	-	-	-
O=C(Nc1ccc2c(c1)CCC2)c1cc(=O)[nH]c2ccccc12	-	-	-	-	.	-	.	.
Cc1ccc(NC(=O)c2cc(-c3ccccc3)nn2-c2ccccc2)cc1	-	-	-	-	-	-	.	.
CCN(CC)C(=O)CSc1nc2cc3c(cc2c(=O)n1CCCCCC(=O)NCc1ccc(OC)cc1)OCO3	-	-	-	-	-	-	.	.
CC[C@H](C)[C@H](NC(N)=O)C(=O)Nc1ccc(NC(C)=O)cc1	-	-	-	-	.	-	.	.
NS(=O)(=O)c1ccc(N/N=C/c2cn(-c3ccccc3)nc2-c2cccs2)c([N+](=O)[O-])c1	-	-	-	38	-	-	-	-
Oc1cccc(/C=N/Nc2cc(N3CCOCC3)nc(N3CCOCC3)n2)c1	-	-	-	13	-	-	-	-
O=C(/C=C/c1cn(CC(O)CN2CCCCC2)c2ccccc12)c1ccccc1 (stereo not drawn)	-	-	-	-	.	-	.	.
CCCCOc1ccc(C(=O)N/C(=C/C=C/c2ccccc2)C(=O)NCCCO)cc1	-	-	-	13	-	-	-	-
CCOC(=O)N1CCC(N2Cc3cccc(C(=O)Nc4ccc(CC)cc4)c3C2=O)CC1	-	-	-	12	-	-	-	-
O=C1c2cccc3cc([N+](=O)[O-])cc(c23)C(=O)N1CCN1CCCC1	-	-	-	24	.	-	23	92
